Bioassay records (PubChem)
CHRM1 PAM: human CHRM1 positive allosteric modulation; P11229; CHO-K1 hM1, Fluo-8 calcium fluorescence, ACh EC20; 0% = ACh EC20, 100% = maximal ACh; activation, % at 3 µM; actives 0.088% (n = 360,000); in the data active = activation above about 19%, passing the limit was not always enough
Target sequence (P11229 whole entry, looked up): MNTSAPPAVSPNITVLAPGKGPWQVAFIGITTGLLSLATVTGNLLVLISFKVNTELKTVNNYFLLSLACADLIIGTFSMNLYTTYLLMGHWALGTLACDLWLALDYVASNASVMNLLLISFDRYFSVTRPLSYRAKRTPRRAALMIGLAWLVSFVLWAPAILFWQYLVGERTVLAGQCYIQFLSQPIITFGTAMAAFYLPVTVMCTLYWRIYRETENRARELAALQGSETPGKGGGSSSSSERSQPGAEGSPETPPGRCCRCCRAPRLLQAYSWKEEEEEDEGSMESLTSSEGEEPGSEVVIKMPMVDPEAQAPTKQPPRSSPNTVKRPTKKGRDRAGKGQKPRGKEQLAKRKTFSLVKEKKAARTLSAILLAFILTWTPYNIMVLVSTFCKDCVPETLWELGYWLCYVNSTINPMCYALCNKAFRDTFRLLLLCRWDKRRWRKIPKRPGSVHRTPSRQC
CHO-K1 Ca antag: M1 antagonist counterscreen hit in parental CHO-K1 cells | ATP-induced calcium, Fluo-8 fluorescence | inhibition, % at 3 µM | actives 0.6% (n = 360,000);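 active = inhibition above a per-plate cutoff, the plate's mean sample inhibition plus 3 SD, cut at about 24% in these data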;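 note: 0% = DMSO plus EC80 ATP and 100% = DMSO alone without ATP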
CHO-K1 Ca PAM: counter-screen for M1 PAMs: effect in parental CHO-K1 cells; ATP EC20, Fluo-8 calcium fluorescence; 0% at ATP EC20, 100% at ATP max; activation, % at 3 µM; actives 0.02% (n = 360,000); AID 602247;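 active = activation above the run cutoff, the mean activation of all test compounds plus 3 SD, cut at about 40% in these data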;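 note: peak over basal fluorescence ratio in a 140 s read after ATP addition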
CHRM1 antagonist: blocks human M1 muscarinic receptor. P11229. CHO-K1 hM1, Fluo-8 calcium fluorescence, ACh EC80 antagonist. inhibition, % at 3 µM. actives 1.3% (n = 360,000);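 active = percent inhibition above its own plate's cutoff, namely the mean of that plate's compound wells plus 3 SD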;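 note: peak over basal fluorescence ratio during 140 s after agonist addition; 0% = ACh EC80 plus DMSO and 100% = DMSO alone without agonist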
M1 ag parental: nonselective activator or artifact in parental CHO-K1 cells; activation, % at 3 µM; actives 0.48% (n = 360,000); Fluo-8 calcium fluorescence; scaled to maximal ATP response, vehicle zero; in the data active = activation above about 15%;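 note: untransfected CHO-K1 host cells lacking M1 receptor as counterscreen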
M1 ag: activates human CHRM1 receptor | CHO-K1 hM1, Fluo-8 calcium fluorescence, agonist mode; 0% DMSO, 100% acetylcholine EC100 | actives 0.33% (n = 360,000) | P11229 | activation, % at 3 µM;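 active = activation above the run's mean compound activation plus 3 SD, cut at about 16% in these data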;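 note: peak over basal fluorescence ratio within a 140 s kinetic read after compound addition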
* marks the source's active call; other numbers are inactive results; . = no result given. A selection: hits, their analogues and other compounds. The true share with any hit is near 2.3%.

SMILES	CHRM1 PAM	CHO-K1 Ca antag	CHO-K1 Ca PAM	CHRM1 antagonist	M1 ag parental	M1 ag
Cc1cc(Cl)ccc1NC(=O)COC(=O)c1c(C)noc1C	6.5	7.1	22.7	-2.1	-0.1	-1.7
Cc1sc(NC(=O)C2CCCO2)c(C(N)=O)c1C (configuration not stated)	12.2	-12.4	21.5	-13.3	0.3	-3.1
COc1ccccc1NC(=O)CCN1C(=O)C2CC=CCC2C1=O (configuration not stated)	-4.0	15.8	-11.6	22.1	0.1	-1.8
CCN=C(Nc1ccc2c(c1)OCO2)SC1CC(=O)N(c2ccc(OC)cc2)C1=O (configuration not stated)	-6.6	3.6	9.7	26.7*	3.9	0.3
Cn1c(-c2ccc3c(c2)OCO3)cnc1NCc1cccc(O)c1	-34.5	-2.5	-5.0	29.5*	0.1	-15.5
COc1cccc(OC)c1C(=O)NC(=S)NCc1cccnc1	13.1	3.2	18.0	-11.1	0.0	-2.0
Cc1c(Cl)cccc1NC(=S)N1CCN(Cc2ccccc2)CC1	6.5	-10.5	18.1	-7.2	0.8	18.6*
CCCOc1cccc(C(=O)NC(=S)Nc2ccc(N3CCN(C)CC3)cc2)c1	-30.2	-11.4	17.5	58.5*	0.6	-13.2
COc1cc2cc(C(=O)NCCc3c[nH]c4ccccc34)c(N)nc2cc1OC	.	22.0	-9.9	.	18.9*	.
Cc1cccc(C)c1-n1nnnc1C(c1ccnc2ccccc12)N1CCN(c2ccccc2F)CC1 (configuration not stated)	.	-23.7	2.7	.	0.6	.
CN(C(=S)NC(=O)C1CC1)c1ccc(O)cc1	8.5	-0.5	12.3	-1.4	2.3	-4.7
COc1cccc(-c2ccc(NC(=O)C3CCCN(Cc4cnn(C)c4C)C3)cc2)c1 (configuration not stated)	0.5	-23.9	15.8	-15.2	1.9	-13.7
Cc1ccc(OCC(=O)Nc2ccc3c(c2)OC(F)(F)O3)c([N+](=O)[O-])n1	-27.3	-8.6	24.4	49.2*	4.2	-13.6
CCN(CC)CCNC(=O)c1ccc(NC(=O)c2ccc(S(=O)(=O)N(C)c3ccccc3OC)cc2)cc1	-20.8	-11.3	-4.9	41.3*	0.9	-7.8
Cc1cc(-n2c(C)cc(C(=O)CSc3ncnc4ccccc34)c2C)no1	-7.3	18.9	7.8	28.4*	3.0	2.1
O=C(c1ccncc1)N1CCN(CCc2ccccc2)CC1	10.6	-0.1	-4.2	-16.2	0.4	-5.7
CCC(=O)N1CCN(c2ccc(NC(=O)COc3cccc(C)c3C)cc2)CC1	-9.5	15.0	-3.3	15.9	8.6	-4.7
CCc1nc(SCC(=O)Nc2nnc(CC)s2)c2c(C)c(C)sc2n1	8.3	13.4	-11.2	-22.9	1.2	0.4
C/C(=N\Nc1nccnc1Cl)c1ccc(O)c(C)c1	4.6	-6.2	9.1	-15.7	-0.4	-4.9
O=C(NC(=O)c1ccccc1)Nc1cccc(S(=O)(=O)N2CCCCC2)c1	6.7	0.1	14.3	-9.8	1.2	3.3
CC1(C)N=C(N)N=C(N)N1c1cc(Cl)ccc1Cl	2.9	0.3	21.5	-1.2	-0.2	-9.4
Cc1ccc2[nH]c(C(=O)N3CCCCC3)cc2c1	8.6	-3.4	8.0	-18.6	0.3	-4.1
CC1(C(=O)Nc2ccc3[nH]ncc3c2)CCN1C(=O)Cc1ccc(-c2ccccc2)cc1 (configuration not stated)	-14.0	10.9	-6.7	28.0*	12.9	7.3
C#Cc1cccc(NC(=O)c2ccc3c(c2)C(=O)N(Cc2cccnc2)C3=O)c1	-11.4	6.3	-8.7	34.2*	14.5	2.3
CCOc1cccc(C(=O)NC(=S)Nc2ccc(N3CCN(CC)CC3)cc2)c1	-35.3	-0.1	23.1	81.4*	1.9	-15.6
OC(c1ccccc1)C(Nc1ccccn1)c1ccccc1 (configuration not stated)	6.4	-9.9	16.6	-13.7	-0.3	-6.8
C/C=C(\C)C(=O)NCCN1C2=NC[C@H](C)N2C[C@@H]1Cc1ccc(OC)cc1	-9.0	-6.1	0.9	5.0	0.0	-13.6
